A selection: hits, their analogues and other compounds. The true share with any hit is near 1.1%.
MOR-DOR ag = OPRM1-OPRD1 heterodimerization agonism. activation, % at 9.3 µM. cells, luminescence. 340,000 tested, 0.3% active. AID 504326
MOR-DOR inv ag = mu-delta opioid heterodimer inverse agonism; P35372+P41143; cell-based MOR-DOR heterodimer luminescence; inhibition, % at 9.3 µM; 340,000 tested, 0.21% active; AID 504357; in the data active = inhibition above about 22%, passing the limit was not always enough
HTR5A inv ag = counter-screen for OPRM1-OPRD1 inverse agonists: human HTR5A inverse agonism; inhibition, % at 9.3 µM; 340,000 tested, 0.083% active; HTR5A cell line, luminescence; AID 504634; P47898; in the data active = inhibition mostly above about 23%, no sharp cut-off; inactive = mostly below about 18%
Target sequence (P47898 whole entry, looked up): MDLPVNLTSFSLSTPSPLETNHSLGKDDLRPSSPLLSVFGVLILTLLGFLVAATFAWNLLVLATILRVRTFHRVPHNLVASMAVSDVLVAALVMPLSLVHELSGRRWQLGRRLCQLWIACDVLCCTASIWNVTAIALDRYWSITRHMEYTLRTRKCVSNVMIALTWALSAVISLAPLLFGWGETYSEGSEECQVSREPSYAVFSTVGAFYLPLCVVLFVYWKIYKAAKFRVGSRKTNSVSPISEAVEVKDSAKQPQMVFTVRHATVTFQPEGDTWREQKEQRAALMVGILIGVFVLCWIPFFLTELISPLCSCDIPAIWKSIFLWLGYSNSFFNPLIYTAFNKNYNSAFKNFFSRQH
HTR5A ag ctr = activates human HTR5A in OPRM1-OPRD1 agonist counter-screen | P47898 | HTR5A agonist assay, luminescence, cell-based | activation, % at 9.3 µM | 340,000 tested, 0.61% active | AID 504692; in the data active = activation mostly above about 9.5%, no sharp cut-off; inactive = mostly below about 7.6%
MOR-DOR ag conf = OPRM1-OPRD1 heterodimer agonism, confirmation; shares compounds with MOR-DOR ag; cells, MOR-DOR heterodimerization, luminescence complementation; activation, % at 9.3 µM; 830 tested, 45% active; AID 504904
HTR5A ag counter = activates human HTR5A in OPRM1-OPRD1 agonist counter-screen; shares compounds with MOR-DOR ag; HTR5A agonist counterscreen, cell luminescence; activation, % at 9.3 µM; 830 tested, 8% active; AID 504905; in the data active = activation above about 17%
Each line names hits and unclear results; the compound was inactive in the other large screens (follow-up assays come after a bar, where shown). Cut-off read from the data, not from the text of the source, unless noted: active = activation above about 18%; inactive = the rest.

CCOC(=O)c1cc2c(s1)-c1c(C)cccc1OC2	none
CC(=O)Nc1ccc(NC(=O)Nc2ccc3c(c2)N(C)C(=O)CS3)cc1	MOR-DOR ag 21 | MOR-DOR ag conf inactive | HTR5A ag counter inactive
COc1ccc2nc(C)cc(N/N=C/c3cccc(OC)c3O)c2c1	none
CSc1ncccc1C(=O)OCC(=O)c1ccc[nH]1	none
C#CCn1cc(/C=N/Nc2nc3ccccc3[nH]2)c2ccccc21	MOR-DOR ag 33 | MOR-DOR ag conf inactive | HTR5A ag counter inactive
CN(Cc1ccco1)C(=O)c1ccc(OC2CCN(Cc3ccccn3)CC2)cc1	none
Cc1ccc(-n2c([S-])c(C(=O)Nc3ccc(OC(F)F)cc3)[n+]3ccc(C(=O)NCCO)cc23)cc1C	MOR-DOR ag 19 | MOR-DOR ag conf inactive | HTR5A ag counter inactive
Cc1ccc(OCCSCc2nnc(NC(=O)Nc3cccc(Cl)c3)s2)cc1	MOR-DOR ag 19.3 | MOR-DOR ag conf inactive | HTR5A ag counter inactive
CC(=O)Nc1ccc(-c2csc(NC(=O)Cc3cccc(F)c3)n2)cc1	none
COc1ccc(CC(=O)c2cc(OC)c(OC)cc2CC(=O)O)cc1OC	none
CCCCn1c(N)c(N(CC(C)C)C(=O)C2CCCN(C(=O)c3ccc(Cl)cc3)C2)c(=O)[nH]c1=O (stereo unspecified)	none
COC(=O)c1sc(NC(=O)c2c(C)noc2C)nc1C	none
COc1ccc(-c2nn(-c3ccccc3)cc2CNCc2cccnc2)c(F)c1	MOR-DOR ag 21 | MOR-DOR ag conf inactive | HTR5A ag counter inactive
Cc1cc(=O)oc2cc(NC(=O)C3COc4ccccc4O3)ccc12 (stereo unspecified)	MOR-DOR ag 20 | MOR-DOR ag conf 39 | HTR5A ag counter inactive
CCOC(=O)C1(CCOC)CCN(Cc2ccccc2-c2ccco2)CC1	MOR-DOR ag 130 | MOR-DOR ag conf 33 | HTR5A ag counter inactive
CCN(CC)CCN1C(=O)C2C(C(=O)Nc3ccc(C(C)C)cc3)C3C=CC2(O3)C1C(=O)NC1CCCCC1 (stereo unspecified)	MOR-DOR ag 37 | MOR-DOR ag conf inactive | HTR5A ag counter inactive
CCn1c2ccccc2c2cc(NC(=O)COC(=O)c3cc(OC)c(OC)cc3OC)ccc21	none
CN1C(=O)C(Cc2cnc[nH]2)NC1=S (stereo unspecified)	none
O=C(NCc1ccccc1Cl)NCc1ccccc1Cl	none
CCOC(=O)C1(CCOc2ccccc2)CCN(Cc2ccc3c(c2)OCCO3)CC1	MOR-DOR ag 25 | MOR-DOR ag conf 44 | HTR5A ag counter inactive
O=C(CN1CCOCC1)Nc1ncc(Cc2ccccc2Cl)s1	none
CCN(CC)S(=O)(=O)c1ccc(C)c(NC(=O)COC(=O)CCC(=O)c2cccs2)c1	none
COc1ccccc1CC(NC(C)=O)C(=O)N1CCN(C(=O)c2cccs2)CC1 (stereo unspecified)	none
CCC(=O)NC(C)C(c1cccs1)N1CCN(c2ccccc2)CC1 (stereo unspecified)	MOR-DOR ag 31 | MOR-DOR ag conf inactive | HTR5A ag counter inactive
Cc1ccc(Cn2ccc(=O)c(OCc3c(Cl)cccc3Cl)c2C)cc1	MOR-DOR ag 28 | MOR-DOR ag conf inactive | HTR5A ag counter 24
CCOC(=O)CSc1n[nH]c(=O)n1CCc1ccccc1	none
Cc1ccc(SCCC(=O)OCC(=O)Nc2ccc(C(N)=O)cc2)cc1	none
Cc1ccc(Cl)cc1NC(=S)N1CCCCCC1	none
COc1ccccc1NC(=O)Nc1nc(CC(=O)N2CCN(c3ccccc3OC)CC2)cs1	none
CCOC(=O)c1c(-c2ccc(F)cc2)csc1NC(=O)CCN1CCOCC1	none
CCOc1ccc(NC(=O)CCC(=O)Nc2nnc(CC)s2)cc1	none
CCc1cc2ccc(OC)cc2nc1SCC(=O)Nc1cc(C)on1	MOR-DOR ag 21.7 | MOR-DOR ag conf inactive | HTR5A ag counter 19.8
COc1ccc(C2CC(c3ccc4ccccc4c3OC(C)=O)=NN2C(C)=O)cc1 (stereo unspecified)	MOR-DOR ag 129 | MOR-DOR ag conf 21 | HTR5A ag counter inactive
O=C1CC2(CCCC2)C(=O)N1c1ccc(S(=O)(=O)NCC2CC2)cc1Cl	none
COc1ccccc1CC(=O)Nc1cc(OC)c(NC(=O)c2ccccc2)cc1OC	none
CCOC(=O)c1c(C)[nH]c(C(=O)OCC(O)=C(C#N)c2nc3ccccc3[nH]2)c1C	MOR-DOR ag 38, HTR5A ag ctr 13 | MOR-DOR ag conf 31 | HTR5A ag counter inactive
Cc1ccc(C)c(-n2cc(CNCCc3cnccn3)c(-c3ccccc3)n2)c1	MOR-DOR ag 54 | MOR-DOR ag conf 79 | HTR5A ag counter inactive
CC(C)(C)S(=O)N1Cc2cc(=O)n(Cc3ccccc3)cc2[C@@H]1CCO (stereo partly specified)	none
CC(C)N1CN(c2ccccc2)C(=S)N(c2ccccc2)C1	none
CCOC(=O)C1=C(C)N(CCCC(=O)O)C(=O)NC1c1ccccc1OS(=O)(=O)c1ccccc1[N+](=O)[O-] (stereo unspecified)	MOR-DOR ag 56 | MOR-DOR ag conf inactive | HTR5A ag counter inactive
COC(=O)C1CCN(Cc2cn(-c3ccccc3)nc2-c2ccc3c(c2)OCO3)CC1	MOR-DOR ag 51 | MOR-DOR ag conf inactive | HTR5A ag counter inactive
Cc1ncccc1C(=O)N1CCCC(C(=O)c2ccc3c4c(cccc24)CC3)C1 (stereo unspecified)	none
CCC(c1ccccc1)C(CC)c1cc(O)c(O)c(O)c1 (stereo unspecified)	MOR-DOR ag 18.1 | MOR-DOR ag conf inactive | HTR5A ag counter inactive
CCOC(=O)C1(CC2CCCCO2)CCN(Cc2ccc(OC)cc2F)CC1 (stereo unspecified)	MOR-DOR ag 48 | MOR-DOR ag conf 59 | HTR5A ag counter inactive
CN(C)c1ccc(C(=O)NCC2CCCO2)cc1 (stereo unspecified)	none
Cc1cc(/C=C(\C#N)c2nc3ccccc3[nH]2)c(C)n1C	MOR-DOR ag 27, HTR5A ag ctr 13 | MOR-DOR ag conf inactive | HTR5A ag counter inactive
Cc1nc2ccccc2c(=O)n1CCN1CCOCC1	none
Nc1nc(CCl)nc(Nc2ccc3ccccc3c2)n1	MOR-DOR ag 80.1 | MOR-DOR ag conf inactive | HTR5A ag counter inactive
O=C(Oc1ccc(C(=S)N2CCOCC2)cc1)c1ccccc1F	none
Cc1cccc(C(=O)NNC(=O)c2cc3cc4ccccc4nc3s2)c1	MOR-DOR ag 22 | MOR-DOR ag conf inactive | HTR5A ag counter inactive

Screening results deposited in PubChem by The Scripps Research Institute Molecular Screening Center.
